# PubChem BioAssay (EPA / NIEHS)
# Activity calls are given as the source filed them. How the source made its calls: active means hit-call score of the fitted dose curve at least 0.9, where 1 is the maximum; inactive means score below 0.9.
# Assay: ATG_M_06_CIS: Attagene CIS-FACTORIAL HepG2 Assay for M06 Transcription Factor (Internal Marker) (AID 2282950)
# Conditions: HepG2 Attagene CIS-FACTORIAL M06 internal marker reporter; actives raise or lower the signal
# Experimental: ATG_CIS is a cell-based, multiplexed-readout assay that uses HepG2, a human liver cell line, with measurements taken at 24 hours after chemical dosing in a 24-well plate.ATG_M_06_CIS is one of 52 assay component(s) measured or calculated from the ATG_CIS assay. It is designed to make measurements of mRNA induction, a form of inducible reporter, as detected with fluorescence intensity signals by Reverse transcription polymerase chain reaction (RT-PCR) and Capillary electrophoresis technology.Data from the assay component ATG_M_06_CIS was analyzed into 1 assay endpoint. This assay endpoint, ATG_M_06_CIS, was analyzed with bidirectional fitting relative to DMSO as the negative control and baseline of activity. Using a type of inducible reporter, measures of mRNA for gain or loss-of-signal activity can be used to understand the background control at the transcription factor-level as they relate to the gene . Furthermore, this assay endpoint can be referred to as a secondary readout, because this assay has produced multiple assay endpoints where this one serves a background control function. To generalize the intended target to other relatable targets, this assay endpoint is annotated to the background measurement intended target family, where the subfamily is internal marker.
# Human liver HepG2 cells are transiently transfected with multiple reporter transcription units (MRTUs) in 6-well plates using FuGene 6 reagent (Roche; 3 ml FuGene/1 mg DNA). The MRTU constructs are regulated by a cis-regulating element (promoter). […] A major difference between the CIS and TRANS system is that in CIS activities of endogenous TFs are measured, whereas the TRANS assay evaluates changes in activities of exogenous, chimeric NR-Gal4 proteins. […] At the end of 24 hour incubation, total RNA was isolated using TriZol reagent (Invitrogen). The isolated RNA is then reverse-transcribed using oligo(dT) primer and Mo-MLV reverse transcriptase (Invitrogen) with DNAse I (Ambion) treatment for 30 min. The one-tenth of the produced cDNA was amplified by PCR using Taq DNA polymerase (Invitrogen) and two reporter sequence-specific primers. The PCR products were fluorescently labeled by primer extension with 6-arboxyfluorescein (6-FAM) 5'-labeled reporter sequence-specific primer (2 min at 95 C, 20 s at 68 C and 10 min at 72 C) and these products were digested with 5U of HpaI (New England Biolabs) for 2h at 37 C. The fragments were purified using Qiaquick PCR columns (Qiagen), analyzed on an ABI 3130xL genetic analyzer (Applied Biosystems) with peak positions identified by using a set of X-rhodamine (ROX)-labeled MapMarker1000 molecular weight standards (BioVentures). The raw capillary electrophoresis data was processed using Attagraph software (Attagene).
row,Structure (SMILES),outcome
1,CC(C)(C)c1ccc(CCOc2ncnc3ccccc23)cc1,inactive
2,COc1ccccc1N,inactive
3,Nc1ccc(-c2ccccc2)cc1,inactive
4,CC(C=O)Cc1ccc2c(c1)OCO2 (stereo not given),inactive
5,COP(=S)(OC)Oc1cc(Cl)c(I)cc1Cl,inactive
6,ClCCN1CCOCC1,inactive
7,NNCCO,inactive
8,CC(C)(C#N)N=NC(C)(C)C#N,inactive
9,CC(C)N(C(=O)CCl)c1ccccc1,inactive
10,O=C1C=CC(=O)c2ccccc21,inactive
11,CNC(=O)CSP(=O)(OC)OC,inactive
12,O=[N+]([O-])c1ccccc1O,inactive
13,C[C@]12CC[C@@H](O)C[C@@H]1CC[C@@H]1[C@@H]2CC[C@]2(C)C(=O)CC[C@@H]12,inactive
14,OC(Cc1ccccc1Cl)(Cn1cncn1)C1(Cl)CC1 (stereo not given),inactive
15,O=C(Nc1ccc(Br)cc1)c1cc(Br)cc(Br)c1O,inactive
16,O=S(=O)(C(Cl)(Cl)Cl)C(Cl)(Cl)Cl,inactive
17,C=CCOC(N)=O,inactive
18,c1csc(-c2ccc(-c3cccs3)s2)c1,inactive
19,O=[N+]([O-])c1cccc2ccccc12,inactive
20,CCCCCCCCCCBr,inactive

row,Structure (SMILES),outcome
1,CC(C)(c1ccc(O)c(-c2ccccc2)c1)c1ccc(O)c(-c2ccccc2)c1,inactive
2,Cc1ccc(OP(=O)(Oc2ccc(C)cc2C)Oc2ccc(C)cc2C)c(C)c1,inactive
3,O=C=Nc1ccc(Cl)cc1,inactive
4,O=C1C[C@@H]2OCC=C3CN4CC[C@]56c7ccccc7N1[C@H]5[C@H]2[C@H]3C[C@H]46,inactive
5,CC(C)[C@H](C(=O)OC(C#N)c1cccc(Oc2ccccc2)c1)c1ccc(OC(F)F)cc1 (stereo not given in full),inactive
6,CCCCOC(C)=O,inactive
7,N#CS,inactive
8,OC[C@@H](O)[C@H]1O[C@@H]2O[C@H](C(Cl)(Cl)Cl)O[C@@H]2[C@H]1O,inactive
9,Cc1ccccc1OP(=O)(Oc1ccccc1C)Oc1ccccc1C,inactive
10,O=C(NC(=O)c1c(F)cccc1F)Nc1cc(Cl)c(Oc2ncc(C(F)(F)F)cc2Cl)c(Cl)c1,inactive
11,Clc1cccc(Cl)c1,inactive
12,C=CCc1ccccc1O,inactive
13,CCOC(=O)C(SP(=S)(OC)OC)c1ccccc1 (stereo not given),inactive
14,CCC[CH2][Sn]([Cl])([Cl])[CH2]CCC,inactive
15,CCOc1cc(C=O)ccc1O,inactive
16,N#CCCC(Br)(C#N)CBr (stereo not given),inactive
17,CCCSP(=S)(OCC)Oc1ccc(SC)cc1 (stereo not given),inactive
18,COc1ccc(N)cc1,inactive
19,CCN(CCO)CCO,inactive
20,C#CCOC(=O)/C=C(C)/C=C/CC(C)CCCC(C)C (stereo not given),inactive
